# In all, about 33,000 sequences were measured (“E-score (-0.5 to 0.5)”: median about -0.016, highest 2% from about 0.31 on). This is one part of a sample in which the highest values are shown more often than they occur.
# Biological target: Cst6 (UniProt P40535)
# Test: PBM E-score (8-mer binding enrichment) (E-score (-0.5 to 0.5)); higher = stronger / more preferred TF binding
# Conditions: protein concentration: 200 nM; construct: GST-DNA-binding domain
# Experimental: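 Universal 'all 10-mer' protein binding microarrays (Agilent AMADID 015681) probed with GST-tagged S. cerevisiae TFs (full-length or DBD) made by in vitro transcription/translation (PURExpress), about 100-200 nM. Bound TF was detected with fluorescent anti-GST. Each ungapped 8-mer (which stands for itself and its reverse complement) is scored by the PBM enrichment score (E-score), a modified Wilcoxon-Mann-Whitney statistic from -0.5 to +0.5, computed with the Universal PBM Analysis Suite. Scale: above 0.35 generally sequence-specific binding.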
# Chain of UniProt P40535 (P40535 whole entry): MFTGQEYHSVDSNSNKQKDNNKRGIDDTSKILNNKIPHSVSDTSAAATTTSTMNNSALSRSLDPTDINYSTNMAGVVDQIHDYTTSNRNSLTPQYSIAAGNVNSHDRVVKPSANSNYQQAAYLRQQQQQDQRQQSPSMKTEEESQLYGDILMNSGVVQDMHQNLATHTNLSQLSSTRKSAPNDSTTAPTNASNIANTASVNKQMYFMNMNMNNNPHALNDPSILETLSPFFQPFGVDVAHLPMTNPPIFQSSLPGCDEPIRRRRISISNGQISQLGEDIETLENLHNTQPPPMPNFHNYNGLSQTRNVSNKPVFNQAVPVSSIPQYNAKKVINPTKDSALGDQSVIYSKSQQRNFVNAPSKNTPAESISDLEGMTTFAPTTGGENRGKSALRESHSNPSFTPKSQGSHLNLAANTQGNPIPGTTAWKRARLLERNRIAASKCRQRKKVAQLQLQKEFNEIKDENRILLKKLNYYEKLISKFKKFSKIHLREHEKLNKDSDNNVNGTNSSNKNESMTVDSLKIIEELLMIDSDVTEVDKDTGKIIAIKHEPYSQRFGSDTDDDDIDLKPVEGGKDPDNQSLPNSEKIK
row,Sequence,PBM E-score
1,GTGTAAGA,0.0158
2,AAATCATA,0.275
3,AGGCGCGA,0.205
4,ATATCAGC,-0.0588
5,AGGTGACC,0.046
6,GTGATGTA,0.465
7,ATGGAAAT,0.122
8,ATGCCGTA,0.372
9,CGATGAAG,0.0389
10,CAAAAAAA,0.32
11,TACGTAAA,0.42
12,CCATCATC,0.146
13,CTCATTAA,0.0741
14,AGATGTAA,0.27
15,TATCGTGA,0.0604
16,CATGCGGC,0.33
17,CGATGACG,0.48
18,AAGTCTTG,-0.0973
19,AACAATAT,0.37
20,ATGTGACC,0.0452
21,AGATTGAG,0.228
22,ATGACGAA,0.472
23,CTGGCGTC,-0.0408
24,GCACGGCA,0.353
25,TGGTGACA,0.378

row,Sequence,PBM E-score
1,TGCCAAAA,0.0693
2,AATATTGG,0.0316
3,GACGCCGC,0.271
4,AGATGATA,0.211
5,CTGCGTCA,0.428
6,ATCTAGGA,-0.0727
7,GTCGCCCA,-0.192
8,CCAGGCGA,-0.317
9,CAACGTTC,-0.13
10,CACAACCA,0.124
11,ATGATAAC,0.263
12,CCGATAAA,0.0173
13,AGGAGACA,-0.0509
14,ATATGATG,0.333
15,AGAAAGCT,0.0476
16,CAACGTCC,-0.263
17,CGGCCTCA,-0.0129
18,ATGACGCC,0.442
19,CCTACGTA,0.297
20,AATATTAG,0.185
21,GTATGACA,0.323
22,ACGGTCAC,0.152
23,AATAAATA,0.39
24,TCCCCACA,-0.103
25,ATGCCGAA,0.0887

row,Sequence,PBM E-score
1,CCAAACCC,-0.126
2,AAATATTA,0.286
3,CCGGGCGC,-0.213
4,GGGAAGAA,-0.0773
5,CTACTCCC,-0.156
6,CTGCATCC,-0.101
7,AACATCAT,0.378
8,GGTCACAA,-0.0375
9,GCGCCAAA,-0.042
10,CGCTTGAC,-0.0844
11,ATCATAGA,0.246
12,ACAGGGCG,0.0932
13,CCTTATGA,0.159
14,AGGGCCTA,-0.327
15,TACATTAA,0.19
16,CGAAAAGA,0.313
17,CTCGCTAA,0.0589
18,CTCCGTAA,-0.0462
19,TCAAGCGA,-0.00748
20,ACCATGAT,0.146
21,ATTACCTG,0.14
22,AGTTGATA,0.103
23,GGTCAATA,0.0678
24,GTAAATAA,0.176
25,CCGTGACG,0.417

row,Sequence,PBM E-score
1,GCGCGTTA,0.0245
2,AAATGACA,0.298
3,CTGTCATA,0.186
4,ATGACACC,0.228
5,GCGCCGCC,0.25
6,ACATATTG,0.137
7,CGTGACCA,-0.0809
8,GAGTCCGA,-0.0585
9,GCGACGGA,-0.224
10,ATATTTTA,0.233
11,ACTGTCAC,0.141
12,ATACGCAA,0.283
13,ATAGCTGA,-0.204
14,CATATCCC,0.0321
15,AGCCGCAA,-0.127
16,AGACGTCG,-0.103
17,AATACGGG,-0.0401
18,ACGGGTCA,-0.0243
19,CGCCGAGC,0.0842
20,AGTCAATA,0.0835
21,GTCATGAA,0.268
22,AAAGATAG,-0.026
23,GAGACGAA,-0.099
24,CTAGACTC,-0.329
25,GGGAGTAC,-0.226

row,Sequence,PBM E-score
1,CTTATTAA,0.141
2,CAGTCGCG,-0.25
3,CGACAAAA,0.163
4,GCTCCGAA,-0.0443
5,ATATAAAC,0.295
6,CGCCTTAC,0.163
7,AGTCACGA,0.0257
8,ACCTTTGC,-0.095
9,ATGACGGA,0.417
10,AGCGCCGC,0.309
11,AAGTACCC,-0.275
12,CATTGACC,0.149
13,ATGCATCA,0.372
14,AATGACGA,0.451
15,CTACTCAC,0.212
16,AATTATTC,0.219
17,CCGCTCCA,-0.152
18,ATCATACG,0.308
19,GATATATA,0.304
20,AATGACCG,0.178
21,AATTATGG,0.0357
22,GGGCCGCA,-0.0641
23,CGTCTACC,-0.0234
24,GGGGTGAC,0.284
25,AGATGATG,0.346

row,Sequence,PBM E-score
1,AACAGGCA,-0.0324
2,AAGTGACT,0.024
3,AAATTACT,0.222
4,ACGTTTCT,-0.0531
5,ATTGGTCG,0.069
6,GCGCAATA,-0.079
7,CATTGACG,0.358
8,ATTTAATA,0.338
9,GAGATTAC,0.312
10,AAGTTAAT,0.213
11,AATTAATA,0.39
12,GTGCTATA,0.0846
13,TCGCGTCA,0.369
14,GTCACCAC,0.373
15,AATGCCGG,-0.0561
16,AGCAGTGG,-0.048
17,AACGTAAG,0.306
18,TGACGGAA,0.432
19,GTCTAGAC,-0.0977
20,ACGAGTTA,0.0712
21,GCGTATTA,0.0768
22,GCGTCATA,0.463
23,TAACAAAA,0.353
24,CGGTGACC,0.115
25,GCCGTGCA,0.279

row,Sequence,PBM E-score
1,TATGACGA,0.424
2,ACACGTCG,-0.0793
3,GACGCATA,0.315
4,ATTAGGTA,0.261
5,AAGCTTGA,-0.0535
6,AAGGGAAT,0.112
7,ATTATGAG,0.22
8,AAGTAATC,0.179
9,ACATGACT,-0.0377
10,AGAAATCG,-0.0866
11,GCAGCGCC,0.0306
12,AAACGCCA,0.18
13,GACATTGA,0.096
14,GAAGAACA,0.131
15,GGGTGTAC,-0.185
16,GCGTAAGC,0.0902
17,GCTTCCTA,-0.0171
18,TAATATAA,0.358
19,GATGTCAC,0.448
20,CACGCTGC,-0.246
21,AGTCATCC,-0.0119
22,ACATCAGA,0.16
23,ATTACACA,0.318
24,GGAGCATA,-0.00076
25,CAGGGTTA,-0.124

row,Sequence,PBM E-score
1,ATGATATG,0.269
2,CGTATGGC,0.23
3,GAAAGGTC,-0.196
4,GACGAAAA,0.329
5,ATTTTTAA,0.293
6,GAGATGAC,0.239
7,GGCAGGCC,-0.332
8,GTCATCAC,0.409
9,GAATAAAA,0.216
10,ACCGCAAC,0.0509
11,CAGTTGGC,-0.175
12,GTCGTCAA,0.147
13,GCAGTCGC,-0.0904
14,GCATGACA,0.288
15,ATGATAAA,0.307
16,CATCATAC,0.374
17,AGCTGACG,0.359
18,CCTTCGAG,-0.21
19,AAGAACAC,0.167
20,ATTTTCTG,0.115
21,ATACCCTG,-0.0744
22,CTTTCTGC,0.0175
23,ATACAGCC,-0.059
24,GAGGCGAA,0.0301
25,ACGATGAA,0.154

row,Sequence,PBM E-score
1,AGACGAAA,0.134
2,AACTAATA,0.336
3,CACAGGAA,-0.0714
4,ATGCATCG,-0.00649
5,AACACAAA,0.0222
6,GGCCCTGA,-0.208
7,GTAATAAC,0.197
8,CAAGTCTC,-0.247
9,ATTTGACA,0.173
10,CCGATGAC,0.336
11,AAGACGTC,0.28
12,ATATGATC,0.234
13,GTAATGAA,0.268
14,GCACGCAA,-0.0783
15,TCCTAGCA,-0.162
16,ACCATGAA,0.0849
17,GGCACGTA,0.119
18,ATTTGTGG,0.0944
19,CTGCCGTC,0.0959
20,ATAATCAA,0.16
21,AAGTGAGA,0.00703
22,CGTCATTC,0.467
23,AGCGCCGG,-0.102
24,ACGCGTCT,-0.0602
25,CCACGGCG,0.309

row,Sequence,PBM E-score
1,CATGCAAA,0.142
2,CTGATATA,0.179
3,ATGTCAAT,0.26
4,ATGTTGAA,0.104
5,GCGCGGCA,0.264
6,GAAATAAC,0.148
7,CTAACGTA,0.281
8,CAGGCGAG,-0.261
9,AATTACGC,0.331
10,GAAATTGA,0.153
11,ACTCATTC,0.103
12,AAATGAAA,0.322
13,GCGTGACA,0.255
14,AACGGCAA,0.251
15,AAATAATG,0.312
16,CATCATTC,0.223
17,ACAGATCC,0.0419
18,CGCCGCGC,0.357
19,GACATTTA,0.115
20,ACTTGCCC,-0.215
21,ACGTCATA,0.494
22,AAGGGACA,-0.141
23,CAACCACC,-0.251
24,CATACGTC,0.405
25,CGTAATAA,0.325

row,Sequence,PBM E-score
1,ATAAGAGA,0.217
2,CAGGGAGA,-0.227
3,GTGCGTCA,0.432
4,AAGTGACG,0.45
5,CATTATCA,0.137
6,GGTACGAA,0.0828
7,ACACACAG,0.107
8,CCATCACC,0.15
9,CTCTATAC,-0.125
10,ATACAGGC,-0.121
11,ACTATATG,0.0805
12,ATTACGAA,0.305
13,CGTCAACG,0.344
14,GGGTGACA,0.243
15,ACCGCCGT,0.209
16,AATCCATA,0.0862
17,TAGCGTCA,0.399
18,CAACTTCG,0.0207
19,GATCACTA,0.0963
20,CCGCGCGG,0.382
21,CGCATCCG,-0.0682
22,CAAGAGGC,0.0779
23,ATCATGAA,0.17
24,AATCATAC,0.239
25,AGGAGCGG,-0.207

row,Sequence,PBM E-score
1,ACGCAATG,0.24
2,CGTTATGA,0.0852
3,ACGTACCG,0.0475
4,GGTGCGTA,-0.062
5,AGCACCTA,-0.227
6,GCCATCAC,0.0711
7,CGACACAC,0.0466
8,CTTGCGTC,0.249
9,ATATAAAG,0.17
10,ATAATTTA,0.304
11,ATTATGTA,0.355
12,AACAGAAA,0.213
13,AACTTGCT,-0.117
14,CCTTGGCA,-0.209
15,GTTGCGTA,0.264
16,GTTTGGTA,0.213
17,CAACTGAC,0.0886
18,CCAAGCGA,-0.309
19,GGGACGTA,0.0851
20,ATACGTAC,0.198
21,CGTGCGGA,0.0478
22,AATGTCAG,-0.00168
23,GGTGACCA,-0.0455
24,TCGCGTAA,0.314
25,ACTGTCAT,0.0752

row,Sequence,PBM E-score
1,ATGATGTC,0.478
2,AGACATGG,-0.0372
3,CCACGTCC,-0.214
4,GAAAGCGC,-0.00012
5,ACCTAGTA,-0.284
6,CAGCGGTA,0.0522
7,AAAGGCCA,-0.109
8,ATGACACA,0.349
9,AACCGTCA,0.174
10,CGGTCATA,0.298
11,GGAGTTTA,0.00491
12,GAGGTGAC,0.407
13,ACAGGAAG,-0.0175
14,AATAATTA,0.325
15,GCTATACC,-0.19
16,ATCGGAGA,-0.197
17,ACGCGTCC,-0.129
18,CAGGCCAA,-0.178
19,ATACGTTC,0.0426
20,TGACGTAA,0.499
21,GACATCAA,0.327
22,GCGTCAAA,0.151
23,CGTCTATA,-0.0233
24,GTTATGTA,0.165
25,AAATGGCC,-0.0934

row,Sequence,PBM E-score
1,CGATACTA,0.1
2,CCTATGGC,-0.219
3,CTTTGGGC,-0.163
4,GTTGCCCA,-0.135
5,CTAACTAG,0.0585
6,ATGACTCC,0.0246
7,GCCGTGAA,0.184
8,AGGTGACG,0.452
9,AGATTCAC,-0.122
10,ATATTACA,0.248
11,AATCTGAG,-0.0919
12,CGACGCCA,0.00886
13,CTCAGTGA,0.0623
14,CATTTAGA,0.136
15,ATCGTCGC,-0.0136
16,AGGCAAAT,0.164
17,GATAATTA,0.322
18,GCACGTTA,0.0802
19,ATACGGGC,-0.204
20,CACTTACA,0.173
21,TCAGAGGA,-0.193
